DAX1 inh-1 = inhibitors of human orphan nuclear receptor DAX1 (NR0B1) | P51843 | HEK293 Gal4-DAX1 luciferase reporter, luminescence | inhibition, % at 6.75 µM | 0.99% of 340,000 active | AID 504766;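 active means inhibition above the mean over all tested compounds plus 3 SD, cut at about 4.2% in these data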;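 further: 0% = DAX1-transfected cells with DMSO and 100% = empty-vector control cells with DMSO; inhibition shows as a rise in luminescence from relieved DAX1 repression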
Target sequence (P51843 207-470 limits assumed): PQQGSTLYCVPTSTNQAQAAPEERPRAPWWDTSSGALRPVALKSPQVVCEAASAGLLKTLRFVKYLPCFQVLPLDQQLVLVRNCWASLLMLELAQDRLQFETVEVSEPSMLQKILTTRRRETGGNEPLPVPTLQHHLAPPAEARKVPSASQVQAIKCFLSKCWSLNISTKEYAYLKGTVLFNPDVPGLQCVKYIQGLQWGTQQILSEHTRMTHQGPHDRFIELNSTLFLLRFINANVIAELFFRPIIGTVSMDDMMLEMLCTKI
hgDAF12 agonist = hgDAF-12 agonism, primary luciferase screen. HEK293 GAL4-hgDAF12 UAS-luciferase reporter, agonist luminescence; normalized to butyrate control. activation, % at 6.8 µM. 1.8% of 370,000 active. AID 687014;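 active means activation above a cutoff set at the mean of all screened compounds plus 3 SD, cut at about 10% in these data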;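 further: 0% = DMSO wells and 100% = sodium butyrate wells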
DAX1 inh-2 = DAX1 (NR0B1) inhibition, primary screen. HEK293T StAR-luciferase reporter, SF-1/DAX-1 repression relief. inhibition, % at 6.8 µM. 1.1% of 370,000 active;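 active means inhibition above the mean over all tested compounds plus 3 SD, cut at about 3.6% in these data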;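 further: 0% = DAX-1 cells with DMSO and 100% = cells lacking DAX-1 with DMSO; higher inhibition means more luminescence from relief of DAX-1 repression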
NR1D1 modulator = modulators of human Rev-erb alpha DNA binding; 0.79% of 370,000 active; P20393; activity, % at 10 µM; Rev-erbα–FITC-DNA binding, fluorescence polarization, 90 min;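 active means activity above about 14%, limit read from the data; passing the limit was not always enough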;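 further: 0% = DMSO wells with 35 nM protein and 100% = DMSO wells with 750 nM protein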
ssDAF12 agonist = activators of S. stercoralis DAF-12 nuclear receptor; HEK293 ssDAF-12/GRIP1 lit1-tk-luc reporter, luminescence; % of 3 µM dafachronic acid response; activation, % at 6.8 µM; 1% of 370,000 active;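 active means activation above the mean over all tested compounds plus 3 SD, cut at about 0.9% in these data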;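 further: 0% = DMSO-only wells and 100% = 3 µM delta7-dafachronic acid wells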
hcDAF-12 act = activates DAF-12 receptor from parasite H. contortus; activation, % at 6.8 µM; 1.4% of 370,000 active; HEK293 hcDAF-12 lit1-tk-luc reporter, luminescence; 0% DMSO, 100% Δ7-dafachronic acid;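 active means activation above the mean of all tested compounds plus 3 SD, cut at about 5.5% in these data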;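 further: 100% = response to 3 µM Δ7-dafachronic acid high control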
The depositor's hits bear a star; x = no result shown. Sampled rows, rich in hits. Any-hit rate of the full collection: about 4.8%.

SMILES	DAX1 inh-1	hgDAF12 agonist	DAX1 inh-2	NR1D1 modulator	ssDAF12 agonist	hcDAF-12 act
CC(c1ccccc1)c1nnc(N)s1 (stereo unspecified)	4.7*	-1	0	5	-1	-1
Cc1cccn2c(=O)c3cc(C(=O)N4CCCC(C)C4)sc3nc12 (stereo unspecified)	0	3	1	-2	1.2*	4
COC(=O)CSc1nnc(-c2ccc(NS(=O)(=O)c3ccc(C(C)(C)C)cc3)cc2)o1	x	0	0	-12	0	4
COCC(C)N=C1NN=C(c2c[nH]c3ccccc23)CS1 (stereo unspecified)	1	9	1	-1	1	6.2*
CCCCOc1ccc(C(=O)N2CCNC(=O)C2CC(=O)OC(C)C)cc1 (stereo unspecified)	-1	0	0	6	1.9*	-1
Cc1ccc(NC(=O)c2ccc(C(=O)c3ccccc3)cc2)nc1	1	5	3.9*	7	-1	-1
CCCCc1nc2cc(C(=O)N(C)CCc3cn[nH]c3)ccc2o1	0	3	0	4	-1	0
Cc1nc(NC2CCCC2)c2nnn(Cc3ccccc3)c2n1	x	1	0	0	-2	-2
C=CCN1CC(COCCCC)Oc2ccc(Cl)cc2S1(=O)=O (stereo unspecified)	x	0	0	-6	-1	2
CCCCN1C(=O)N(c2ccc(Cl)cc2)C(C)(O)CC1(C)C (stereo unspecified)	4.5*	0	0	-6	-2	0
O=C(O)c1ccc(N=NN2CCCCCC2)cc1	2	11*	3	-3	0	4
CCc1nnc(NC(=O)CSc2sc3c(O)cc(=O)[nH]c3c2C#N)s1	0	1	0	-18	0	3
O=C(NCc1ccccc1)OC1CC2CC1[C@H]1CCCCN1C2 (stereo partly specified)	x	3	0	5	-1	-2
CC(NC(=O)C1CCC(CNc2c(N3CCCCC3)c(=O)c2=O)CC1)c1ccccc1 (stereo unspecified)	5.8*	-1	0	1	-1	0
CC(C)(C)NC(=O)CSc1nnc(-c2ccccn2)n1-c1ccccc1	4.4*	-2	0	-3	-1	-2
Cc1ccc2sc(-c3ccc(NC(=O)c4cc(-n5cnnc5)ccc4Cl)cc3)nc2c1	1	11*	2	-7	-1	1
Cc1ccccc1NC(=O)/C=C/c1cccs1	0	13*	3	4	-1	2
CN(C(=O)c1ccccc1Cl)c1ccccc1C(=O)NCc1ccccc1	0	3	4.1*	-6	-1	0
COc1cc([N+](=O)[O-])ccc1NC(=O)Nc1cccnc1	0	5	-3	1	-1	0
CC(c1ccc(F)cc1)n1cc(C(=O)NCc2ccccn2)nn1 (stereo unspecified)	-1	-3	0	-2	-1	0
Cc1[nH]nc2c1C(c1ccc(Br)cc1)N(Cc1ccccc1)C2=O (stereo unspecified)	x	-4	-1	-8	-1	-1
CCNC(=O)COc1ccc2ccccc2c1	1	7	1	-6	-1	1
Cn1c(C(=O)NC2CCCCC2)cc2sccc21	1	8	2	3	0	6.0*
CCN(CCn1cccn1)C(=O)CCc1nnc(C2(c3ccc(Cl)cc3)CCC2)o1	1	12*	1	-2	0	1
Cc1ccc(NC(=O)c2c(O)c3ccccc3n(C)c2=O)nc1	1	5	0	4	0	6.0*
SMILES	DAX1 inh-1	hgDAF12 agonist	DAX1 inh-2	NR1D1 modulator	ssDAF12 agonist	hcDAF-12 act
CCOC(=O)CCc1c(C)nc(SCc2ccc(C(=O)O)cc2)c(C#N)c1C	6.0*	-1	0	3	-1	-1
Fc1ccc(-c2nc3c4ccccc4ccn3c2Cc2ccsc2)cc1	x	8	0	-4	1.1*	4
O=C(NCc1ccccc1)C(c1ccncc1)n1c(=O)c(-c2ccccc2)nc2ccccc21 (stereo unspecified)	x	4	0	0	-1	0
CCc1ccc(/C(C)=N\Nc2ccc([N+](=O)[O-])cc2)cc1	4.3*	6	0	-4	0	1
O=C(NCc1ccc(Cl)cc1)OCCN1C(=O)CCC12CCC(c1ccccc1)CC2 (stereo unspecified)	x	-1	-1	5	-1	-1
CCOC(=O)Cc1c(-c2cccc(Br)c2)nc2c3ccccc3ccn12	x	4	-2	-1	1.4*	6.1*
Cc1ccc(C(=O)Nc2ncc(Cc3ccc(F)cc3)s2)o1	2	7	4.2*	6	0	5
c1ccc(-c2cn3nc4c(nc3n2)CCCC4)cc1	0	4	0	2	0	3
CN(CCc1ccccn1)C(=O)Cn1nc(-c2ccccc2)ccc1=O	x	-2	0	0	-1	2
Clc1nccnc1N/N=C/c1ccc(Br)cc1	5.1*	13*	2	7	0	2
Cc1nc(N2CCN(c3ccccn3)CC2)c2c(C)c(C(=O)Nc3ccccc3F)sc2n1	5.3*	-1	1	15	0	0
CCC(=O)c1cc(-c2nc3ccccc3n2C)n(C)c1	4	-1	0	2	-1	-2
O=C(N=C1c2ccccc2CN1c1cccc(Cl)c1)c1cccnc1	-1	11*	1	7	0	4
O=C1C2CCCN2C(c2ccc(F)cc2)N1c1cccc(Cl)c1 (stereo unspecified)	3	3	1	-8	-1	6.4*
CCCCCCCCN1C(=O)[C@@H](CC(=O)NCc2ccc(C)o2)C[C@@]2(C(=O)OC)C1=C[C@H](COCc1ccccc1)O[C@@H]2C	x	2	0	-1	-1	-3
O=C(CC(=O)c1ccccc1)Nc1ccc2c(c1)OCCO2	2	12*	3	0	1	3
Cn1cccc1/C=C1/SC(=S)N(CC(=O)O)C1=O	1	0	-1	13	-1	-1
COc1ccc(/C=N/NC(=O)c2cc(C34CC5CC(CC(C5)C3)C4)[nH]n2)cc1OC	-1	-2	0	-3	-2	-2
O=C(OC12CCCN(C1)/C(=C/c1ccccc1)C2)c1ccccc1 (stereo unspecified)	x	1	0	5	-1	-3
